# Data taken from PubChem BioAssay (NCI).
# Compounds without any hit were thinned out: in the full panel of roughly 79,000, 15% have a hit. A number with no mark means an inactive call. Calls of active or inactive are those of the source. Cut-off read from the data, not from the text of the source: active = growth inhibition above about 70%; inactive = the rest.
# What was measured:
# [1] = NCI Yeast Anticancer Drug Screen. Data for the rad50 strain (AID 155);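 note: 0% = growth of vehicle-only cultures of the same strain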; conditions: S. cerevisiae rad50 strain growth inhibition, hits give high values
# Method in brief: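 Inhibition values express reduced yeast growth in compound-treated cultures relative to vehicle-treated controls.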
# [2] = NCI Yeast Anticancer Drug Screen. Data for the mec2-1 strain (AID 157); conditions: S. cerevisiae mec2-1 strain, hits give high values
# Method in brief: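 Readout is yeast growth inhibition, normalised to vehicle-treated controls, in the mec2-1 strain exposed to compound.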
# [3] = NCI Yeast Anticancer Drug Screen. Data for the sgs1 mgt1 strain (AID 161);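 note: 0% = growth of cultures given vehicle only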; conditions: S. cerevisiae sgs1 mgt1 strain, hits give high values
# Method in brief: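 Percent growth inhibition was derived by comparing compound-exposed mutant yeast with vehicle-exposed cultures. The strain carries alterations in DNA damage repair.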
# [4] = NCI Yeast Anticancer Drug Screen. Data for the cln2 rad14 strain (AID 165);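 note: 0% = growth equal to vehicle treated cultures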; conditions: S. cerevisiae cln2 rad14 strain, hits give high values
# Method in brief: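 Relative to vehicle controls, growth inhibition of compound-treated cln2 rad14 yeast was recorded.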
# [5] = NCI Yeast Anticancer Drug Screen. Data for the bub3 strain (AID 167); conditions: S. cerevisiae bub3 mutant strain, hits give high values
# Method in brief: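 Steps: expose the mutant yeast strain to compound; grow alongside vehicle-treated cultures; measure growth; express inhibition against the vehicle cultures.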
# [6] = NCI Yeast Anticancer Drug Screen. Data for the mlh1 rad18 strain (AID 175); conditions: S. cerevisiae mlh1 rad18 strain growth inhibition, hits give high values
# Method in brief: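 Test agents were incubated with a yeast strain of defined genotype (DNA damage repair defect). Inhibition of growth was derived by comparison with vehicle-exposed cultures.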
# [7] = at 5.0 µM (retest, dose inferred, filed as 0.5)
# [8] = at 50.0 µM (retest, dose inferred, filed as 5.0)
SMILES,"growth inhibition [1, 7]","growth inhibition [1, 8]",growth inhibition ([1]; at 50.0 µM),"growth inhibition [2, 7]","growth inhibition [2, 8]",growth inhibition ([2]; at 50.0 µM),"growth inhibition [3, 7]","growth inhibition [3, 8]",growth inhibition ([3]; at 50.0 µM),"growth inhibition [4, 7]","growth inhibition [4, 8]",growth inhibition ([4]; at 50.0 µM),"growth inhibition [5, 7]","growth inhibition [5, 8]",growth inhibition ([5]; at 50.0 µM),"growth inhibition [6, 7]","growth inhibition [6, 8]",growth inhibition ([6]; at 50.0 µM)
Cc1ccc(C2COc3cc(O)c(O)cc3C2)cc1 (stereo not given),29%,99% (active),99.5% (active),33%,99% (active),99.6% (active),32%,99% (active),99.5% (active),11%,99% (active),96.2% (active),32%,99% (active),99.6% (active),51%,99% (active),99.4% (active)
O=C1c2cc(O)ccc2C(=O)c2c1ccc(O)c2O,11%,98% (active),98.7% (active),14%,99% (active),97.2% (active),12%,98% (active),96.5% (active),12%,97% (active),90.7% (active),4%,98% (active),97.8% (active),4%,99% (active),98.2% (active)
CCCC(=O)Oc1ccc([N+](=O)[O-])cc1,4%,23%,28.4%,2%,13%,29%,-1%,8%,11.1%,2%,6%,34.9%,4%,12%,4.5%,4%,13%,13.1%
CCOC(=O)c1ccc2c3c([nH]c2c1C)-c1ccccc1CC3,12%,93% (active),93.5% (active),-7%,94% (active),94% (active),14%,95% (active),94.7% (active),-9%,91% (active),90.7% (active),1%,94% (active),94.2% (active),14%,94% (active),91.9% (active)
CCCC1(C)C(C#N)(C#N)C1(C#N)C#N,98% (active),98% (active),98.5% (active),96% (active),99% (active),99.3% (active),98% (active),99% (active),99.3% (active),99% (active),99% (active),99.1% (active),99% (active),99% (active),99% (active),99% (active),99% (active),99.2% (active)
O/N=C1/CC2CCCc3ccc4cccc1c4c32 (stereo not given),-18%,-10%,60.2%,-18%,-3%,22.4%,-18%,15%,22.9%,-24%,-20%,12.2%,-12%,25%,81.8% (active),-26%,3%,-4%
CC(=O)OC1=C(CC(C)C)C(=O)c2ccccc2C1=O,7%,67%,69.2%,8%,70% (active),59.2%,7%,88% (active),78.6% (active),1%,55%,51%,6%,78% (active),56.6%,20%,85% (active),73.5% (active)
Nc1ccccc1Sc1ccc(F)cc1[N+](=O)[O-],-6%,85% (active),71% (active),-19%,26%,89.8% (active),2%,76% (active),89.1% (active),-6%,59%,72.3% (active),-3%,85% (active),88.8% (active),-4%,93% (active),88.5% (active)
NC(=O)NNC(=O)NNC(N)=O,-4%,9%,0.95%,-2%,1%,-4.8%,3%,4%,-20.2%,-1%,3%,70.8% (active),-4%,-8%,-3.5%,-3%,9%,-3.85%
O=C(Nc1ccccc1)OCCCCl,-7%,-4%,9.1%,-7%,1%,-13.3%,-16%,25%,30.6%,25%,-7%,64.3%,-19%,-19%,7.3%,-23%,-8%,12.4%
Cc1cc(Cl)ccc1Nc1sc(C(=O)c2cc3cc(Cl)ccc3o2)c(N)c1C#N,16%,53%,23.7%,-3%,48%,45.5%,8%,65%,45%,6%,84% (active),83% (active),13%,55%,50.1%,-7%,66%,36.5%
O=Cc1ccc(/C=N\Nc2ccccc2)cc1,1%,12%,82.3% (active),-5%,0%,33.2%,-3%,-4%,41.9%,1%,7%,34.1%,-1%,12%,-9.55%,4%,30%,92.3% (active)
Cn1c(=O)[nH]c2nnc(-c3ccccc3)nc2c1=O,7%,89% (active),56.6%,6%,92% (active),29.2%,38%,92% (active),61.5%,-3%,89% (active),-13.7%,8%,93% (active),33.4%,13%,90% (active),68.1%
CN(C)C(=S)SSSSC(=S)N(C)C,96% (active),99% (active),96.9% (active),98% (active),99% (active),96.7% (active),98% (active),99% (active),98.3% (active),65%,99% (active),93.3% (active),96% (active),99% (active),96.8% (active),97% (active),99% (active),97% (active)
CNC(=O)OCCC(OC(=O)NC)C1CCC2C3CC=C4CC(OC(=O)NC)CCC4(C)C3CCC12C (stereo not given),85% (active),94% (active),6.5%,52%,94% (active),-1.8%,77% (active),96% (active),2.6%,72% (active),89% (active),-6.45%,73% (active),94% (active),-1.8%,88% (active),91% (active),34.5%
Nc1ccccc1/C=C1/Sc2cc[nH]c2C1=O,2%,5%,4.9%,1%,-1%,5.55%,-2%,-5%,-15.8%,-1%,-3%,3.1%,15%,40%,83.8% (active),3%,10%,-9.8%
ON=C1Cc2ccccc2-c2ccccc2C1,2%,1%,-23%,2%,5%,-11.1%,8%,4%,-3.3%,1%,7%,39.2%,-5%,1%,6.1%,-3%,-2%,17.1%
COc1cc(C2OC(=O)c3ccccc3S2)ccc1O (stereo not given),8%,92% (active),98.7% (active),12%,98% (active),98.6% (active),-4%,74% (active),71.6% (active),7%,76% (active),96% (active),5%,84% (active),95.5% (active),13%,98% (active),99.5% (active)
COc1cc(/C=C2/N=C(c3ccccc3)N(C3=NNC4(C(=O)N3)c3ccccc3-c3ccccc34)NC2=O)ccc1O,4%,3%,36.5%,-1%,7%,-5.05%,6%,14%,7.55%,3%,1%,-46.6%,-2%,-7%,27.4%,-17%,11%,20.5%
CS(=O)(=O)OCCN(CCOS(C)(=O)=O)c1ccc(C=Nc2cc(Cl)c(O)c(Cl)c2)c(Cl)c1,-1%,28%,46.6%,42%,4%,-5%,-1%,32%,38.5%,0%,3%,-23.1%,-1%,-1%,1.25%,9%,57%,86% (active)
